# Assay results published in PubChem BioAssay (Tox21).
# Records with an inconclusive call do not appear. Activity calls are given as the source filed them. Calls come from the whole dose curve; as a rule, active = well fitted inhibition curve with a large enough effect in the repeat runs; inconclusive = weak or mixed curves, or effect the other way; inactive = no such curve, though single readings can be large or run the other way.
# Test: qHTS assay to identify small molecule antagonists of the retinoic acid receptor (RAR) signaling pathway (AID 1159552; note: nearly all actives have a fitted effect of over 50% in size)
# Settings: C3RL4 RARE luciferase reporter, retinol-stimulated, 6 h; series mostly up to 92.4 µM; activity, negative = inhibition: at the top concentration
# Description: National Center for Advancing Translational Sciences [NCATS]
# NIH Chemical Genomics Center [NCGC]
# U.S. Environmental Protection Agency [EPA]
# National Institutes of Environmental Health Sciences [NIEHS]
# National Toxicology Program [NTP]
# U.S. Food and Drug Administration [FDA]
# All-trans Retinoic acid (atRA) is the potent natural metabolite of retinol and plays an important role in normal embryonic development and maintenance of cellular phenotype in adult animals. atRA is the activating ligand for the retinoic acid receptors (RARs) which form heterodimers with retinoid X receptors (RXRs) on the retinoic acid response element (RARE). Through activation of the RAR/RXRs nuclear receptors, atRA regulates the transcription of a large number of protein-coding genes and regulatory RNAs. Intracellular levels of atRA are controlled by the retinol signaling pathway (RSP) that regulates the biosynthesis and catabolism of atRA to maintain physiological levels. Chemicals that interfere with the RSP can cause abnormal intracellular levels of atRA and therefore are potential developmental toxicants. To assess compounds for the potential adverse effect on embryonic development through interfering with retinol signaling, a cell-based RARE luciferase reporter gene assay was used. C3RL4 cell line (OARSA/CFSAN/FDA, Laurel, MD) was used to screen Tox21 10K compound library for identifying inhibitors of the RSP.
# Tox21 Assay Protocol Summary:
# C3RL4 cells were seeded at 1,000/well in 4 uL of assay medium into white solid 1,536-well tissue culture plates (Greiner Bio-One North America Inc. Monroe, NC) using a Multidrop Combi (Thermo Scientific, Waltham, MA) dispenser. After incubation at 37 C and 5% CO2 for an overnight, 23 nL of compounds dissolved in DMSO, positive control or DMSO only were transferred by a Pintool station (Kalypsys, San Diego, CA). One ul of 1 uM (final concentration) of Retinol was added right after the compound addition by using a Flying Reagent Dispenser (FRD) (Aurora Discovery, San Diego, CA). After 6 hr incubation at 37 C and 5% CO2, 5 uL of Amplite Luciferase reagent (AAT Bioquest Inc. Sunnyvale, CA) was added to each assay plate using an FRD. Luminescence was quantified on a ViewLux plate reader (PerkinElmer, Waltham, MA) after 30 min incubation at room temperature.
# % is set by controls: 0 for no effect and ±100 for the full control effect; potency is the fitted concentration of half-maximal effect.
Structure (SMILES),"activity, negative = inhibition",Potency
CCOP(O)OCC,-0.842% (inactive),–
O=C(O)C1(c2ccc3c(c2)OC[C@H](Cc2ccc(-c4ccccc4)cc2)[C@H]3O)CCCC1,-13.7% (inactive),–
Cn1sc(Cl)cc1=O,14.2% (inactive),–
OCCCBr,53.1% (inactive),–
CC(C)O.CC(C)O.OCCN(CCO)CCO.OCCN(CCO)CCO.[Ti],3.01% (inactive),–
CCOP(=O)(OCC)SCCSCC,–,inactive
CC(C)(OO)c1ccccc1,12.4% (inactive),–
CCCC(=O)Cl,52.4% (inactive),–
C[N+](C)(C)CCCl,-2.14% (inactive),–
C=CC(=O)OC,-7.87% (inactive),–
CO/N=C(/C(=O)OC)c1ccccc1COc1ccccc1C,–,7.7 µM (active)
S=C=NCc1ccccc1,10.3% (inactive),–
COc1ccc(-c2ccccc2)cc1NNC(=O)OC(C)C,-4% (inactive),–
C(=NC1CCCCC1)=NC1CCCCC1,–,inactive
Nc1nc(=S)[nH][nH]1,8.45% (inactive),–
C[C@H]1CNCCc2ccc(Cl)cc21,-10.4% [at 42.5 µM] (inactive),–
O=Cc1ccc(Cl)cc1Cl,2.49% (inactive),–
C=COC(C)=O,0.289% (inactive),–
C=CC(=O)OC(C)(C)C,75.5% (inactive),–
CC(C)=CCOc1c2occc2cc2ccc(=O)oc12,-9.37% [at 42.5 µM] (inactive),–

Structure (SMILES),"activity, negative = inhibition",Potency
CN1[C@@H]2CC[C@H]1CC(OC(=O)c1cc(Cl)cc(Cl)c1)C2 (stereo not given in full),-16.6% [at 42.5 µM] (inactive),–
O=C(O)C(F)(F)C(F)(F)C(F)(F)C(F)(F)C(F)(F)C(F)(F)C(F)(F)C(F)(F)C(F)(F)C(F)(F)F,57% (inactive),–
COC(=O)C(C)N(C(=O)Cc1ccccc1)c1c(C)cccc1C (stereo not given),-17.6% (inactive),–
O=C(Nc1ccccc1)Nc1ccnc(Cl)c1,-21.5% (inactive),–
CC1C(=O)C[C@]2(C(C)C)C[C@H]12 (stereo not given in full),8.43% (inactive),–
CC(Cl)Cl,11.9% (inactive),–
CC(c1ccc(O)cc1)(c1ccc(O)cc1)c1ccc(O)cc1,–,61.1 µM (active)
c1ccc(C2CC2)c(OCC2=NCCN2)c1,-6.16% [at 42.5 µM] (inactive),–
COP(=S)(OC)Oc1ccc([N+](=O)[O-])cc1Cl,-0.627% (inactive),–
O=S1OC[C@@H]2[C@H](CO1)[C@]1(Cl)C(Cl)=C(Cl)[C@@]2(Cl)C1(Cl)Cl (stereo not given in full),-14.1% (inactive),–
CNC(C)Cc1ccccc1OC (stereo not given),3.31% [at 42.5 µM] (inactive),–
O=Cc1ccc2c(c1)OCO2,-23.3% (inactive),–
COP(=O)(OC)O/C(=C/Cl)c1cc(Cl)c(Cl)cc1Cl,–,57.5 µM (active)
CC(C)N(CCC(C(N)=O)(c1ccccc1)c1ccccn1)C(C)C (stereo not given),-0.142% [at 42.5 µM] (inactive),–
Cc1ccccc1CCl,12.4% (inactive),–
O=C(Nc1ccccc1)Nc1cnns1,46.1% (inactive),–
O=C(O)COc1ccc(Cl)cc1,2.57% (inactive),–
CCOP(=S)(OCC)Oc1cc(Cl)c(Br)cc1Cl,-7.11% (inactive),–
ClCC(Br)CBr (stereo not given),29% (inactive),–
O=NN1CCNCC1,146% (inactive),–
